This is a sample that favours compounds with a hit; in the whole collection about 7.3% have one here.
ELG1 genotox – inducers of genotoxicity in HEK293T ELG1-luciferase cells; 330,000 tested, 1.3% active; AID 504466; HEK293T ELG1-luciferase reporter, luminescence, 16 h; Potency, µM (titrated, usually from 46 µM), inactives show top-dose activity change, positive = activation, hits mostly activators; further: % of control where 0% means no effect; nearly all actives have a fitted effect of over 60% in size
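Luminescence read-out: rising ELG1-luciferase signal, reflecting elevated ELG1 protein under genetic stress, flags genotoxic compounds. Cells were treated for 16 hr at 37 °C before ONE-Glo detection.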
Rab9 promoter act – Rab9 promoter activation; 320,000 tested, 2.8% active; AID 485297; Potency, µM (top dose mostly 9.22 µM), inactives show top-dose activation, negative = inhibition, actives largely listed as activators; Huh7 Rab9 promoter-luciferase reporter, luminescence, 24 h; further: % of control where 0% means no effect; nearly all actives have a fitted effect of over 60% in size
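Cell-based reporter: Huh7 stable for Rab9 promoter-driven luciferase, plated in reduced-serum medium with 10% FBS at 1500 cells/well, compound-treated 24 h at 37 °C, luminescence read after 10 min reagent.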
FLuc modulator – inhibits or activates purified firefly luciferase, miR-21 counter-screen; 360,000 tested, 6.9% active; P08659; purified FLuc, Km substrates, luminescence inhibition; Potency, µM (doses to about 57.5 µM), without a hit: at the top dose activity change, negative = inhibition, actives largely listed as inhibitors;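 further: plate controls were vehicle for no effect and reference inhibitor for full effect; nearly all actives have a fitted effect of over 55% in size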
Target sequence (P08659 whole entry, looked up): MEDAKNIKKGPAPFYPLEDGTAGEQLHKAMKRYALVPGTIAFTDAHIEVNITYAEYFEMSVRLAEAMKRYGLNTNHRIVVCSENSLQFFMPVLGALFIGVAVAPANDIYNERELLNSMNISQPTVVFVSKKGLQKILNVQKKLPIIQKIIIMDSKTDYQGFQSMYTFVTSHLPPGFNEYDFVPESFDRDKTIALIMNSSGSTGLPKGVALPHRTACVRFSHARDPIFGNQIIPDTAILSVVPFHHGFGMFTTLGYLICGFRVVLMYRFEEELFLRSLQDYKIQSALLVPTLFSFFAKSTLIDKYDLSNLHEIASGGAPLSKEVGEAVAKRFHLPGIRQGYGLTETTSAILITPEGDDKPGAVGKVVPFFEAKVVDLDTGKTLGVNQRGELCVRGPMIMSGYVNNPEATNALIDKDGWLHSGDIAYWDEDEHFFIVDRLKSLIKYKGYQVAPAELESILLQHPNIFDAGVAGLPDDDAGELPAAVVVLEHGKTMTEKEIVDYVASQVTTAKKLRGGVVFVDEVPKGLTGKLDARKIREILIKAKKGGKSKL
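Purified P. pyralis luciferase, 10 nM final, with Km-level 10 uM D-luciferin and 10 uM ATP in 50 mM Tris acetate pH 7.5, 10 mM Mg acetate, 0.01% Tween-20, 0.05% BSA; 6-point qHTS titration about 60 µM downward; luminescence read.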
NPC1 promoter act – activates the NPC1 promoter; Huh7 NPC1 promoter luciferase reporter, 24 h; Potency, µM (titrated, usually from 9.22 µM), inactives show at the top dose activation, usual class: activators; 320,000 tested, 2.4% active; further: % of control where 0% means no effect; nearly all actives have a fitted effect of over 60% in size
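Luciferase expression driven by the NPC1 promoter was measured in stably transfected Huh7 cells after a 24 h compound incubation, using a luciferase reagent and a luminescence read.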
SMN2 splice up – enhancers of SMN2 splice variant expression; Potency, µM (doses to about 46.1 µM), without a hit: at the top dose activity change, positive = activation, usual class: activators; 210,000 tested, 2.8% active; AID 1458; HEK293 SMN2-luciferase splicing reporter, luminescence, 30-36 h; further: % of control where 0% means no effect; nearly all actives have a fitted effect of over 55% in size
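qHTS luciferase splicing reporter: luminescence rises when SMN2 exon 7 is included in transfected HEK293 cells. Compound exposure lasted 30-36 h at 37C, with 4.5 mM final sodium butyrate as control, followed by a ONE-Glo read.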
KinaseGlo FLuc – counter-screen: inhibitors of Kinase-Glo firefly luciferase | Q27757 | Kinase-Glo luciferase, ATP luminescence, 8 min | Potency, µM (series often up to 38.3 µM), without a hit: top-dose activity change, negative = inhibition, most hits filed as inhibitors | 200,000 tested, 0.28% active; further: on the % scale 0 is the no-effect control and ±100 the full control effect; nearly all actives have a fitted effect of over 60% in size
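Compounds were added to a substrate mix at pH 7.2 (50 mM imidazole, 10 uM ATP, within the enzyme's linear range), followed by Kinase-Glo detection reagent; luminescence was measured after 8 minutes at ambient temperature.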
Active calls of the source: *. The call rests on the fitted dose curve; in most records, active means well fitted curve in the direction sought with a large enough effect; inconclusive means small, poorly fitted or top-dose-only effect, or another doubt; inactive means no such curve, though single readings can be large; an effect the other way counts as inactive or inconclusive. Potency means the concentration at half of the fitted maximal effect.

Cc1cc(/C=C2\SC(N)=NC2=O)c(C)n1-c1ccccc1 was read as ELG1 genotox 7.3µM*, Rab9 promoter act 2.8µM*, FLuc modulator 0.38µM*, NPC1 promoter act 1.4µM*, SMN2 splice up 13µM* and KinaseGlo FLuc -9%.
CC(C)C(=O)NNC(=O)c1ccccn1 was read as ELG1 genotox 2%, Rab9 promoter act -1%, FLuc modulator -8%, NPC1 promoter act -2%, SMN2 splice up 4% and KinaseGlo FLuc -1%.
`O=C(CCc1nnc(C2(c3ccc(Cl)cc3)CCC2)o1)N1CCCC1` gave ELG1 genotox inconclusive, Rab9 promoter act inconclusive, FLuc modulator 17µM* and NPC1 promoter act inconclusive.
For Cc1cccc(NS(=O)(=O)c2ccc(C)c(C(=O)OCC(=O)Nc3cc(C)on3)c2)c1 the results were ELG1 genotox -5%, Rab9 promoter act 0%, FLuc modulator 3%, NPC1 promoter act 0%, SMN2 splice up 20µM* and KinaseGlo FLuc -7%.
For Clc1ccc(-c2csc(NNC3=NCCCCC3)n2)cc1 the results were ELG1 genotox -2%, Rab9 promoter act 0%, FLuc modulator inconclusive, NPC1 promoter act 0%, SMN2 splice up -13% and KinaseGlo FLuc 1%.
Screening Nc1c(C(=O)Nc2ccc3c(c2)OCCO3)nnn1Cc1cccc(Br)c1 returned ELG1 genotox 8%, Rab9 promoter act 4µM*, FLuc modulator inconclusive and NPC1 promoter act inconclusive.
For O=C(CCCC(=O)n1cnc2ccccc21)n1cnc2ccccc21 the results were ELG1 genotox 3%, Rab9 promoter act 4%, FLuc modulator 4%, NPC1 promoter act -11%, SMN2 splice up 0% and KinaseGlo FLuc -3%.
Screening O=C(COc1ccccc1C(=O)c1cnn(-c2ccccc2)c1)Nc1ccccc1 returned ELG1 genotox 5%, Rab9 promoter act inconclusive, FLuc modulator 1.5µM*, NPC1 promoter act 26%, SMN2 splice up 25µM* and KinaseGlo FLuc -8%.
`COC(=O)Cc1c(C)nc2nc(-c3ccc(OC)cc3)[nH]n2c1=O` gave ELG1 genotox inconclusive, Rab9 promoter act 1%, FLuc modulator 15µM*, NPC1 promoter act 12%, SMN2 splice up -9% and KinaseGlo FLuc -26%.
`COc1cc(/C=C/C(=O)O)ccc1OCc1cnc(Cl)s1` gave ELG1 genotox 6%, Rab9 promoter act 1%, FLuc modulator -11%, NPC1 promoter act 2%, SMN2 splice up 9% and KinaseGlo FLuc 3%.
Screening COC(=O)c1ccc(NC(=O)Nc2ccc(OC)cc2)cc1 returned ELG1 genotox 0%, Rab9 promoter act 22%, FLuc modulator -20%, NPC1 promoter act 8%, SMN2 splice up 19% and KinaseGlo FLuc 2%.
For Cc1ccc2c(C)c(C(=O)N(C)C(C)c3ccon3)oc2c1C (stereo not drawn) the results were ELG1 genotox inconclusive, Rab9 promoter act 3.2µM*, FLuc modulator 15µM* and NPC1 promoter act inconclusive.
For OCCOCCOc1ccccc1OCCOCCO the results were ELG1 genotox 8%, Rab9 promoter act -2%, FLuc modulator 4%, NPC1 promoter act -3%, SMN2 splice up 18% and KinaseGlo FLuc 1%.
For Cc1cc(Cl)c(S(=O)(=O)N/N=C/c2ccc3c(c2)OCO3)c(Cl)c1 the results were ELG1 genotox 6%, Rab9 promoter act 12%, FLuc modulator 15µM*, NPC1 promoter act 16%, SMN2 splice up inconclusive and KinaseGlo FLuc -6%.
Screening O=C(Nc1n[nH]c(C2CCCCC2)n1)C1CCCCC1 returned ELG1 genotox 21µM*, Rab9 promoter act 15%, FLuc modulator -12%, NPC1 promoter act 11%, SMN2 splice up 0.11µM* and KinaseGlo FLuc 1%.
`Cc1occc1C(=O)N/N=C/C=C/c1ccccc1[N+](=O)[O-]` gave ELG1 genotox 6%, Rab9 promoter act -2%, FLuc modulator inconclusive, NPC1 promoter act 2%, SMN2 splice up -11% and KinaseGlo FLuc 0%.
For Cc1ccc(NC(=O)c2nnn(Cc3ccccc3)c2N)cc1C the results were FLuc modulator 0% and SMN2 splice up 23%.
Screening COc1ccc(N2C(=O)CCC2(C#N)c2ccc(Br)cc2)cc1 (stereo not drawn) returned ELG1 genotox 4%, Rab9 promoter act -2%, FLuc modulator 1%, NPC1 promoter act 1%, SMN2 splice up -4% and KinaseGlo FLuc 2%.
`S=C(Nc1ccc(Cl)c(Cl)c1)NC1CCCCC1` gave ELG1 genotox -4%, Rab9 promoter act 13%, FLuc modulator inconclusive, NPC1 promoter act 9%, SMN2 splice up inconclusive and KinaseGlo FLuc 11%.
`CC(=O)c1ccc(NC(=O)c2noc(C(C)C)c2[N+](=O)[O-])cc1` gave ELG1 genotox 13%, Rab9 promoter act 18%, FLuc modulator -14%, NPC1 promoter act 14%, SMN2 splice up -8% and KinaseGlo FLuc 0%.
`O=C(N/N=C/c1cccc(OC2CSC2)c1)c1ccccc1O` gave ELG1 genotox 2%, Rab9 promoter act 11%, FLuc modulator 6.7µM*, NPC1 promoter act 10%, SMN2 splice up 9% and KinaseGlo FLuc -3%.
For CCOc1ccc(-n2nc3cc(C)c(NC(=O)CC)cc3n2)cc1 the results were FLuc modulator inconclusive and SMN2 splice up -10%.
COc1cccc(N/N=C/c2cccc(Br)c2O)c1 was read as ELG1 genotox inconclusive, Rab9 promoter act inconclusive, FLuc modulator 6.7µM* and NPC1 promoter act inconclusive.
For Clc1ccccc1OCCn1cnc2ccccc21 the results were ELG1 genotox inconclusive, Rab9 promoter act inconclusive, FLuc modulator 17µM*, NPC1 promoter act 27%, SMN2 splice up -19% and KinaseGlo FLuc -3%.
For COc1cccc(/C=N/Nc2ncnc3scc(-c4ccccc4)c23)c1OC the results were ELG1 genotox -17%, Rab9 promoter act -7%, FLuc modulator 12µM*, NPC1 promoter act 2%, SMN2 splice up -10% and KinaseGlo FLuc -1%.
Screening CCC(C)N(C(=O)CSc1nc(-c2ccccc2)cs1)C1CCS(=O)(=O)C1 (stereo not drawn) returned ELG1 genotox -4%, Rab9 promoter act -5%, FLuc modulator 17µM*, NPC1 promoter act 1%, SMN2 splice up -25% and KinaseGlo FLuc -1%.
For O=[N+]([O-])c1cc(Br)c(O)c(C=Nc2ccc(N3CCOCC3)cc2)c1 the results were ELG1 genotox -9%, Rab9 promoter act 0%, FLuc modulator inconclusive, NPC1 promoter act 10%, SMN2 splice up 20% and KinaseGlo FLuc -10%.
`COc1ccc(/C=N\NC(=O)c2cc(O)c(O)c(O)c2)cc1COc1ccc(C(=O)OCC(C)C)cc1` gave ELG1 genotox inconclusive, Rab9 promoter act 4%, FLuc modulator 24µM* and NPC1 promoter act -6%.
